Records with an inconclusive call do not appear. Unmarked numbers belong to inactive results. Calls of active or inactive are those of the source. Calls follow the shape of the dose curve; as a rule, active = well fitted cell-killing curve with a large enough effect; inconclusive = small, poorly fitted or top-dose-only effect, or effect the other way; inactive = no such curve, though single readings can be large or run the other way.
Tested on: PA-1
Assay: Confirmatory qHTS for gynecologic anti-cancer compounds from libraries of approved drugs and bioactive compounds; also: nearly all actives have a fitted effect of over 55% in size
Conditions: gynecologic cancer cell panel viability, ATPlite luminescence, 48 h; series mostly up to 57.6 µM; activity change, negative = viability loss: at the top concentration
Procedure, shortened: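 Cells (1,000/well) plated 16 h, then exposed 48 h at 37 °C to 11 concentrations (1:3) from 57.5 uM to 0.977 nM. Viability by ATPlite luminescence after 15 min; IC50 derived, with HEK 293T used for selectivity index.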
% is scaled to controls: 0 for no effect and ±100 for the full control effect; potency is read from the fitted curve at half-maximal effect.

| Compound | Potency | activity change, negative = viability loss |
| --- | --- | --- |
| Cn1cc(-c2[nH]c3cc(NC(=O)[C@H](N)C4CCCCC4)cc4c3c2C=NNC4=O)cn1 | 8.63 µM (active) | – |
| CCC1C(=O)N(C)c2cnc(Nc3ccc(C(=O)NC4CCC(N5CCN(CC6CC6)CC5)CC4)cc3OC)nc2N1C(C)C (centres undefined) | 0.0769 µM (active) | – |
| O=c1[nH]c(=O)n([C@H]2C[C@H](O)[C@@H](CO)O2)cc1Br | – | -6.35% |
| O=C(c1ccc(/C=C/c2n[nH]c3ccccc23)cc1)N1CCNCC1 | 6.11 µM (active) | – |
| Cc1[nH]c2ccccc2c1CCNCc1ccc(/C=C/C(=O)NO)cc1 | 0.122 µM (active) | – |
| CC(C)Nc1cc(-c2c[nH]c(C(=O)N[C@H](CO)c3cccc(Cl)c3)c2)c(Cl)cn1 | 6.11 µM (active) | – |
| CNC(=O)c1ccccc1Sc1ccc2c(/C=C/c3ccccn3)n[nH]c2c1 | 4.32 µM (active) | – |
| CC(Oc1cc(-n2cnc3ccc(CN4CCN(C)CC4)cc32)sc1C(N)=O)c1ccccc1C(F)(F)F (centres undefined) | 2.43 µM (active) | – |
| COc1c(C)c2c(c(O)c1C/C=C(\C)CCC(=O)OCCN1CCOCC1)C(=O)OC2 | 0.485 µM (active) | – |
| O=C(CCCCCCNC(=O)c1cnc(N(c2ccccc2)c2ccccc2)nc1)NO | 3.06 µM (active) | – |
| CCCCc1oc2ccccc2c1C(=O)c1cc(I)c(OCCN(CC)CC)c(I)c1 | 39.8 µM (active) | – |
| CC(=O)OC12COC1CC(O)C1(C)C(=O)C(O)C3=C(C)C(OC(=O)C(O)C(NC(=O)OC(C)(C)C)c4ccccc4)CC(O)(C(OC(=O)c4ccccc4)C21)C3(C)C (centres undefined) | 0.0077 µM (active) | – |
| C#C[C@]1(O)CC[C@H]2[C@@H]3CCC4=CC(=O)CC[C@@H]4[C@H]3CC[C@@]21CC | – | -1.74% |
| CN(C)C/C=C/C(=O)Nc1cc2c(Nc3ccc(F)c(Cl)c3)ncnc2cc1OC1CCOC1 (centres undefined) | 9.68 µM (active) | – |
| CCN1CCN(Cc2ccc(Nc3ncc(F)c(-c4cc(F)c5nc(C)n(C(C)C)c5c4)n3)nc2)CC1 | 2.43 µM (active) | – |
| CC1=C(/C=C/C(C)=C/C=C/C(C)=C/C(=O)Nc2ccc(O)cc2)C(C)(C)CCC1 | 4.85 µM (active) | – |
| CCCC(=O)O[C@]1(C(=O)CCl)[C@@H](C)C[C@H]2[C@@H]3CCC4=CC(=O)C=C[C@]4(C)[C@@]3(F)C(=O)C[C@@]21C | 19.3 µM (active) | – |

| Compound | Potency | activity change, negative = viability loss |
| --- | --- | --- |
| Cc1nc2ccc(CN(C)c3ccc(C(=O)NC(CCC(=O)O)C(=O)O)s3)cc2c(=O)[nH]1 (centres undefined) | 0.137 µM (active) | – |
| CC[C@@]1(O)C(=O)OCc2c1cc1n(c2=O)Cc2cc3c(CN(C)C)c(O)ccc3nc2-1 | 0.273 µM (active) | – |
| COc1cc2nccc(Oc3ccc(NC(=O)Nc4cc(C)on4)c(Cl)c3)c2cc1OC | 5.44 µM (active) | – |
| CC(C)CC(=O)Nc1n[nH]c2c1CN(C(=O)C1CCN(C)CC1)C2(C)C | 0.172 µM (active) | – |
| CC(C)Oc1ccc2c(=O)c(-c3ccccc3)coc2c1 | 17.2 µM (active) | – |
| CNCc1ccc(-c2[nH]c3cc(F)cc4c3c2CCNC4=O)cc1 | 19.3 µM (active) | – |
| OC[C@H]1O[C@@H](n2cnc3c(=S)nc[nH]c32)[C@H](O)[C@@H]1O | 2.73 µM (active) | – |
| CCn1c(-c2nonc2N)nc2c(C#CC(C)(C)O)ncc(OCC3CCCNC3)c21 (centres undefined) | 7.69 µM (active) | – |
| Cn1c(=O)c(F)c(Nc2ccc(I)cc2F)c2c(=O)n(CC(O)CO)cnc21 (centres undefined) | 2.17 µM (active) | – |
| Nc1cccc(-c2cc3c(Oc4cccc(O)c4)ncnc3[nH]2)c1 | 9.68 µM (active) | – |
| COCCOc1nc(-c2ccc(Cl)c(Cl)c2)n(-c2ccc(NC(=O)CCl)cc2)n1 | 8.63 µM (active) | – |
| Cc1c(NC(=O)OCC2COCCN2)cn2ncnc(Nc3ccc4c(cnn4Cc4cccc(F)c4)c3)c12 (centres undefined) | 27.3 µM (active) | – |
| CC(C)[C@@H](CS(=O)(=O)C(C)C)N1C(=O)[C@@](C)(CC(=O)O)C[C@H](c2cccc(Cl)c2)[C@H]1c1ccc(Cl)cc1 | 2.43 µM (active) | – |
| C[C@]12CCC(=O)C=C1CC[C@@H]1[C@@H]2[C@@H](O)C[C@@]2(C)[C@H]1CC[C@]2(O)C(=O)CO | 21.7 µM (active) | – |
| N=C(N)c1ccc(OCCCCCOc2ccc(C(=N)N)cc2)cc1 | 4.32 µM (active) | – |
| CN(C)C1CCN(C(=O)c2ccc(NC(=O)Nc3nc(N4CCOCC4)nc(N4CCOCC4)n3)cc2)CC1 | 1.09 µM (active) | – |
| CC[C@@]1(O)C(=O)OCc2c1cc1n(c2=O)Cc2c-1nc1ccccc1c2/C=N/OC(C)(C)C | 0.0273 µM (active) | – |

From PubChem BioAssay AID1345085 (National Center for Advancing Translational Sciences (NCATS), 2018)
